# Assay outcomes: PubChem BioAssay, several laboratories
# Hits are enriched below; roughly 22% of the tested compounds scored in any of these assays.
# CYP2C9 act: CYP2C9 (human) activation. recombinant CYP2C9, luciferin-H conversion, luminescence; active compounds read high; factor 1 = untreated enzyme, 0 = blocked. P11712. hit rate 1.4% among 96,000. activation factor at 5 µM;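 active means activation factor of 2 or more for CYP2C9 at a 5 µM dose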;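 further: 0 = sulfaphenazole-blocked wells and 1 = vehicle-only wells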
# Target sequence (P11712 whole entry, looked up): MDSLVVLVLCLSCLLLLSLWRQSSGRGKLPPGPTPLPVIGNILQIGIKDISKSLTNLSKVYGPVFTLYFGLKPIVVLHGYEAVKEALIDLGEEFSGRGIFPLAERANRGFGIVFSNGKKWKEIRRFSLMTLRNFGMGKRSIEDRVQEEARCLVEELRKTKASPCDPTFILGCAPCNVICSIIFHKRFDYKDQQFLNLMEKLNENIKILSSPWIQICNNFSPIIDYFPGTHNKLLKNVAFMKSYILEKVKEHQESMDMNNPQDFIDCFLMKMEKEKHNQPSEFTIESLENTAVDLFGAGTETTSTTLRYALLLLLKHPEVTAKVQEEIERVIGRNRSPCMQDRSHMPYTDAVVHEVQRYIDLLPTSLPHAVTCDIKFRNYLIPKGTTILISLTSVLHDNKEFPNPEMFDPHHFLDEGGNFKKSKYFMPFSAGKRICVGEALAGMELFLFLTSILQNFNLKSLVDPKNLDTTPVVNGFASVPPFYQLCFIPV
# cytoskel mod: modifiers of cytoskeleton assembly. hit rate 0.18% among 91,000. AID 836. HUVEC TNFa F-actin phalloidin imaging, high content. inhibition, % at 2 µM;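 active means inhibition above the batch mean plus 3 SD and confirmed as a hit by visual image inspection, cut at about 30% in these data, passing the limit was not always enough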
# CYP2C19 activ: activators of human cytochrome P450 2C19. recombinant CYP2C19, luciferin-H EGE luminescence; active compounds read high; 0 = fully inhibited enzyme, 1 = untreated enzyme. 96,000 tested, under 10 active. P33261. activation factor at 5 µM;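 active means activation factor of at least 2 at 5 µM in the primary screen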;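 further: 0 = wells with 2.5 mM tranylcypromine and 1 = vehicle-only wells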
# CYP2C19 inh: inhibitors of human CYP2C19; P33261; CYP2C19 Supersomes, luciferin-H EGE luminescence, 30 min; inhibition, % at 5 µM; hit rate 21% among 96,000;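 active means CYP2C19 inhibition above a set limit at 5 µM in the primary screen, cut at about 50% in these data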;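 further: plate controls were negative control wells for no effect and 2.5 mM tranylcypromine positive control for full effect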
# CYP2C9 inhib: inhibitors of human CYP2C9; CYP2C9 Supersomes, luciferin-H conversion, luminescence; AID 777; P11712; hit rate 20% among 96,000; inhibition, % at 5 µM;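 active means blocking of liver enzyme CYP2C9 beyond about 50% at 5 µM, limit read from the data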
# E-sel TNF inh: TNF alpha driven E-selectin expression inhibition | HUVEC TNFa-induced E-selectin immunofluorescence, high content | inhibition, % at 2 µM | hit rate 0.71% among 120,000 | AID 1246;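 active means inhibition above the batch mean plus 3 SD, and confirmed as a hit on visual image review, cut at about 43% in these data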;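 further: 0% = TNF-stimulated DMSO wells and 100% = unstimulated control wells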
# * = called active by the depositor; ? = inconclusive; . = not tested or not shown.
SMILES,CYP2C9 act,cytoskel mod,CYP2C19 activ,CYP2C19 inh,CYP2C9 inhib,E-sel TNF inh
Nc1nnc(SCC(=O)NCc2ccc3c(c2)OCO3)s1,0.9,-3,0.5,47,10,-6
CCOc1ccc(N(CC(=O)NC2CCCC2)C(=O)CCC(=O)Nc2ccccn2)cc1,0.9,-32,0.7,29,11,-6
N#Cc1c(-c2ccc(Cl)cc2Cl)nc2n(c1=O)CCS2,0.4,-19,0.1,93*,62*,16
Cc1cccc(NCCNc2cccc(C)c2)c1,0.9,-6,0.5,47,6,-6
CCOC(=O)c1cc(-c2ccc(C)cc2)n(CC(=O)NCc2ccco2)c1C,0.2,2,0.2,83*,77*,-3
CCCn1c(=O)c2ccccc2n2c(SCc3cc(=O)n4ccsc4n3)nnc12,.,30,.,.,.,-14
N#CCCCSc1nnnn1-c1cccc(Cl)c1,1.1,3,0.2,80*,-13,-22
O=C(NCCCn1ccnc1)c1cn(Cc2ccc(F)cc2)nn1,0.4,-6,0.1,94*,60*,16
COc1ccccc1N1CCN(C(=O)c2cnn3cccnc23)CC1,1.1,-1,0.9,9,-7,-17
Cc1cc(NC(=O)C2CC(c3ccc(F)cc3)=NO2)n(-c2ccccc2)n1 (stereo not drawn),0.7,3,0.3,68*,29,.
CCc1nc(C#N)c(N2CCOCC2)o1,.,.,.,.,.,-2
CCOC(=O)c1c(NC(=O)COC(=O)CCS(=O)(=O)c2ccc(C)cc2)sc(C)c1C,.,.,.,.,.,1
NC(=O)CSc1nccn1Cc1ccccc1,.,.,.,.,.,-12
Cc1cc(OCC(=O)NCCN2CCOCC2)ccc1Br,1.1,-2,0.2,85*,-9,-16
COc1ccc(NC(=O)C2OC3OC(C)(C)OC3C3OC(C)(C)OC23)cc1 (stereo not drawn),0.7,4,1.1,-6,28,9
COc1ccc(-n2nc(C(=O)NCC(=O)NCC3CCCO3)c3ccccc3c2=O)cc1 (stereo not drawn),0.4,6,0.7,26,63*,5
N#Cc1c(NC(NC(=O)c2ccco2)C(=O)c2ccccc2)sc2c1CCCC2 (stereo not drawn),0.2,.,0.8,16,76*,5
CC1Cc2ccccc2N1C(=O)CSc1nnc2c(n1)[nH]c1ccccc12 (stereo not drawn),0.5,-4,0.4,55*,46,-32
CCn1c(C(=O)NCCCc2ccccc2)cc2sccc21,.,.,.,.,.,-3
CCOC(=O)Cc1csc(SCC(=O)Nc2cccc(Cl)c2)n1,0.3,9,0.7,32,66*,-7
O=C(NCc1ccccc1)C(c1ccc(F)cc1)N(Cc1ccc2c(c1)OCO2)C(=O)Cn1nnc(-c2cccs2)n1 (stereo not drawn),.,10,.,.,.,32
COC(=O)c1ccccc1NC(=O)c1noc2c1CCCC2,1,.,1,-1,-2,-18
O=C(NCc1ccccn1)c1cn(Cc2ccccc2)nn1,1.1,6,1.1,-7,-6,.
COCCn1c(SCC(=O)c2ccc3c(c2)OCCO3)nnc1-c1ccoc1C,0.6,22,0.8,22,45,-44
CC(=O)N1CCCc2cc(S(=O)(=O)NCc3ccc(C)cc3)ccc21,1,.,0.2,82*,0,-55
SMILES,CYP2C9 act,cytoskel mod,CYP2C19 activ,CYP2C19 inh,CYP2C9 inhib,E-sel TNF inh
CCC(C)NS(=O)(=O)c1cccs1 (stereo not drawn),0.9,9,0.5,50,12,-5
COc1ccc2[nH]c(=O)c(CN(CCc3ccccc3)Cc3nnnn3CC3CCCO3)cc2c1 (stereo not drawn),0.9,1,0.3,68*,14,16
CCN(CC)C(=O)C(=O)c1cccn1-c1cccc(Cl)c1C#N,0.6,-7,0.2,81*,43,15
Cc1cccc(-c2nnc3sc(-c4ccccc4C)nn23)c1,0.2,.,0.1,89*,81*,.
COc1ccc(Br)cc1CNC(=O)C1CCN(S(=O)(=O)N2CCCCC2)CC1,2.2*,-35,0.8,23,-119,.
COC(=O)c1[nH]c2cc(C)ccc2c1NC(=O)CN1CCc2cc(OC)c(OC)cc2C1,0.5,4,0.5,51*,49,-3
COc1cccc(N(C(=O)c2ccco2)C(C(=O)NC2CCCC2)c2ccc(N(C)C)cc2)c1 (stereo not drawn),0.6,-7,0.6,38,39,-2
Cc1ccc(-n2c(-c3ccccc3)n[nH]c2=S)cc1,.,6,.,.,.,13
CCOC(=O)c1c2ccc(OCC(=O)N/N=C/c3ccc(Cl)cc3)cc2n2ccccc12,0.6,-8,0.9,9,39,-41
CCOc1ccc(OCc2nnc(SCC(=O)NC3CCS(=O)(=O)C3)n2-c2ccc(Cl)cc2)cc1 (stereo not drawn),.,.,.,.,.,11
O=C(CCSc1nnc(-c2ccncc2)o1)Nc1ccc(F)cc1,0.4,.,0.1,85*,57*,.
Cc1cc(O)c(C(C)C)cc1NC(=O)Cn1nc(C)c2ccccc2c1=O,0.3,.,0.7,30,69*,-28
COC(=O)C1=C(NC(=O)CCCCl)CCS1,.,.,.,.,.,7
N#Cc1ccc(CSc2nnc(-c3ccncc3)n2CCc2ccccc2)cc1,0.5,-16,0.4,61*,54*,13
O=C(CSc1ccc2nnc(-c3ccccc3)n2n1)NCc1ccco1,0.8,-30,0.8,16,20,-15
COCCn1nnnc1CN(Cc1ccco1)Cc1cc2cc3c(cc2[nH]c1=O)OCO3,1,12,0.9,10,-4,-13
COC(=O)COc1ccc(=O)n(-c2ccccc2)n1,0.8,?,0.4,63*,23,-4
O=C(O)CCn1cnc2ccccc2c1=O,1,-23,0.8,15,-3,11
O=C(O)/C=C\C(=O)Nc1ccc(Oc2ccc(Br)cc2)cc1,.,.,.,.,.,-22
O=C(COC(=O)CCCc1c[nH]c2ccccc12)Nc1ccc2c(c1)OCO2,0.8,36,0.3,73*,22,-16
CCn1c(=N)n(CC(=O)C23CC4CC(CC(C4)C2)C3)c2ccccc21,1,.,0.9,9,0,0
COc1ccc(CCNC(=O)COc2ncnc3ccccc23)cc1,.,.,.,.,.,5
CCCc1cc(C(=O)N2CCN(c3ccccc3C)CC2)cs1,0.3,17,0.3,69*,66*,-14
CC(C)Cn1[nH]c2c3c(ccc2c1=O)C(=O)c1ccccc1C3=O,0.2,25,0.4,61*,80*,11
COc1ccccc1C(=O)N(Cc1nc(-c2ccc(Cl)cc2)no1)C(C)C,0.7,-21,0.4,64*,32,.
CCOC(=O)Cn1nnnc1CN(Cc1ccc(OC)cc1)Cc1cc2cc(CC)ccc2[nH]c1=O,0,-1,0,97*,95*,9
Cc1cccn2c(=O)c(/C=C(\C#N)S(=O)(=O)c3ccccc3)c(N3CCN(C)CC3)nc12,0.2,11,1.1,-10,75*,8
COC(=O)c1ccccc1NC(=O)COC(=O)c1ccc(C)c(NC(=O)c2ccco2)c1,0.3,-24,0.4,57*,75*,45
COc1ccc(OC)c(C2C(C(=O)Nc3cccnc3)=C(C)NC3=C2C(=O)CCC3)c1 (stereo not drawn),0,-7,0.4,56*,98*,-3
